ChEMBL document CHEMBL3988442, “University of Dundee, Small-Polar-MMV Screening Library” (2021)
Results with a measured potency or affinity are listed apart.

Each molecule was assayed against Protein translocase subunit SecA (Escherichia coli (strain K12)) (UniProt P10408) (assay: Assay to Identify E. coli SecA ATPase Inhibitors). Conditions: 30 µM.
Format: functional
Set-up: scale not given: direction of the effect not stated beside the values

Chain of Protein translocase subunit SecA (Escherichia coli (strain K12)) (P10408 whole entry): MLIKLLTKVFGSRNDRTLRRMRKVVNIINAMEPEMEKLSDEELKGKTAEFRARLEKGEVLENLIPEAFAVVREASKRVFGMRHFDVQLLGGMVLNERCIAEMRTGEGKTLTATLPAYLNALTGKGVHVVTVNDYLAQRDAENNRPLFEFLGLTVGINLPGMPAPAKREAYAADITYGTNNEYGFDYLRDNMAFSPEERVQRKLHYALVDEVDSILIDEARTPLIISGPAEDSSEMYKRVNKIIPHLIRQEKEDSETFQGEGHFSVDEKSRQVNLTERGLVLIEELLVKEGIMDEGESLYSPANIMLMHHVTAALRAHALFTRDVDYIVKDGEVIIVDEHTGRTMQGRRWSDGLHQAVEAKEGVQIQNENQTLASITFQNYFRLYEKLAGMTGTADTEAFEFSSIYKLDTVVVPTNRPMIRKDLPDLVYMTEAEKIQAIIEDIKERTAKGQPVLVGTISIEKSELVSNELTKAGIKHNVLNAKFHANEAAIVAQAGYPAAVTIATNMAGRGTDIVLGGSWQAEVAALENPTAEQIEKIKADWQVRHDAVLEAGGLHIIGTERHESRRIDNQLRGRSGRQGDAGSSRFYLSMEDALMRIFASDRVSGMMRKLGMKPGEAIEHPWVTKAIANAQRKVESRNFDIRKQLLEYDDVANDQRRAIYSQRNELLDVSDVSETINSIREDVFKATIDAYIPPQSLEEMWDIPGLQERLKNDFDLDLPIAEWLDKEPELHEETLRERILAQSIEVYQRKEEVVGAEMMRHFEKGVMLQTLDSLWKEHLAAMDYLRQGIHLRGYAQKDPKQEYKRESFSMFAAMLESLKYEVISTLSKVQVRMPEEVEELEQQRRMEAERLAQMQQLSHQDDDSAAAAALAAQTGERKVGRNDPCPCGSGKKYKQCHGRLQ

Row | Compound | Percent Effect
1 | Cc1cnn(CC2CCCCN2CCC(=O)Nc2cc(C)on2)c1 (stereo not given) | -4.7%
2 | CNS(=O)(=O)Cc1ccc(CNC(=O)Nc2cn[nH]c2)cc1 | -5.68%
3 | Cc1c(C(=O)NC(CN2CCCC2=O)c2ccccc2)cnn1C (stereo not given) | 0.252%
4 | O=C(O)c1nnn(-c2ccc(F)c(F)c2)c1-c1ccncc1 | -2.11%
5 | Cc1ccccc1CCNC(=O)C1CC(=O)N(CC(F)(F)F)C1 (stereo not given) | -3.95%
6 | CC(C)CN1CCCC2(CCN(C(=O)c3cnccn3)C2)C1 (stereo not given) | 2.12%
7 | O=C(NCC(F)(F)F)C1CSCN1S(=O)(=O)c1ccc(F)cc1 (stereo not given) | -4.1%
8 | CO[C@@H]1CC[C@H]2[C@H]1OCCN2C(=O)C1=CCCC1 | -3.13%
9 | COCC1CN(Cc2ccc(C)o2)Cc2cn(C)nc21 (stereo not given) | -1.58%
10 | Cc1cc(NC(=O)CCc2ccsc2)n(C)n1 | -8.05%
11 | O=C(Cc1ccc(O)c(Cl)c1)N1CCCCC1CCn1cccn1 (stereo not given) | -3.9%
12 | Cc1cnn(CC(C)NCc2csc(-c3ccco3)n2)c1 (stereo not given) | -3.81%
13 | CCc1nnc2n1CCN(C(=O)c1ccc3nc(C)c(C)nc3c1)C2 | -3.88%
14 | Cc1cc(CN(C)C(=O)NC(C)c2nncn2C)no1 (stereo not given) | -1.93%
15 | COC(=O)CS(=O)(=O)CCC(=O)N1CCCC1c1ccsc1 (stereo not given) | -3.22%
16 | CC(=O)N1CCN(S(=O)(=O)c2ccc(C)c(F)c2)CC1 | -4.54%
17 | CN(C)C(=O)CN1C[C@@H]2CC[C@H](C1)N(Cc1cc(F)ccc1F)C2 | -2.16%
18 | Cc1nn(C)c(N(C)C)c1CNCc1cccnc1-n1cncn1 | -3.71%
19 | Cn1ccnc1CN1CCCCC1Cn1cccn1 (stereo not given) | -4.99%
20 | COc1cc(C(=O)N2CCC(c3n[nH]c(C4CC4)n3)CC2)ccc1C | -4.66%
